For 8 molecules, Potency and outcome results are on record in PubChem BioAssay (Tox21).

SMILES strings stand for the structures. Values joined by “and” are separate entries in the source; they are usually repeats but may differ in a detail not shown here. Equal values may be shown once. Records with an inconclusive call do not appear. A structure can be active in one record and inactive in another. Active and inactive are the calls of the source. Unless noted, calls follow the shape of the dose curve; as a rule, active = well fitted curve in the direction sought with a large enough effect in the repeat runs; inconclusive = weak or mixed curves; inactive = no such curve, though single readings can be large; an effect the other way counts as inactive or inconclusive.

Assay [1] is described as follows: A CellTox Green Cytotoxicity Assay to monitor cytotoxicity in HepG2 cells - 32 hour (AID 1224883). Also: nearly all actives have a fitted effect of over 50% in size. Also: potency is read from the fitted curve at half-maximal effect. The method, boiled down: (§1)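 HepG2 cells were seeded together with the CellTox Green dye at 600 cells/well, left 5 h at 37 C/5% CO2, then given compounds in DMSO. Fluorescence from dye bound to dead-cell DNA was read repeatedly over 40 h of treatment at 37 C.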
Assay [2] in a line: A CellTox Green Cytotoxicity Assay to monitor cytotoxicity in HEK293 cells - 8 hour (AID 1224884). Also: nearly all actives have a fitted effect of over 35% in size. Also: potency is read from the fitted curve at half-maximal effect. The method, boiled down:
(§2)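 HEK293 cells premixed with CellTox Green dye were seeded at 600 cells/well and left 5 h at 37 C/5% CO2 before pin transfer of 23 nL compound in DMSO. Fluorescence from dye bound to dead-cell DNA was read during 40 h treatment.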

Assay [3] is described as follows: qHTS RealTime-Glo MT Cell Viability Assay in HepG2 cells - 16 hour (AID 1224885). Also: nearly all actives have a fitted effect of over 50% in size. The method, boiled down: (§3)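 HepG2 cells (600/well) were dispensed with RealTime-Glo reagents, incubated 5 h at 37 °C, then treated with compounds in DMSO for up to 40 h. Nonlytic NanoLuc luminescence reflecting viable cells was read at each stated time point.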
The nature of assay [4]: qHTS RealTime-Glo MT Cell Viability Assay in HEK293 cells - 24 hour (AID 1224886). Also: nearly all actives have a fitted effect of over 50% in size. Also: potency is read from the fitted curve at half-maximal effect. The method, boiled down: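 HEK293 cells seeded with NanoLuc/prosubstrate reagent, rested 5 h at 37 C, then dosed and kept at 37 C up to 40 h. Nonlytic real-time luminescence from viable cells read at 0, 8, 16, 24, 32 and 40 h.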
The nature of assay [5]: qHTS RealTime-Glo MT Cell Viability Assay in HEK293 cells - 8 hour (AID 1224887). Also: top concentration of the series differs between compounds; nearly all actives have a fitted effect of over 50% in size. The method, boiled down:
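HEK293 cells mixed with RealTime-Glo reagents (NanoLuc plus cell-permeant prosubstrate) at 600 cells/well, preincubated 5 h at 37 C/5% CO2, then given 23 nL compound in DMSO. Nonlytic luminescence from viable cells was read at 0, 8, 16, 24, 32 and 40 h.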

Assay [6] in a line: qHTS RealTime-Glo MT Cell Viability Assay in HepG2 cells - 0 hour (AID 1224889). Also: nearly all actives have a fitted effect of over 50% in size. Also: potency is read from the fitted curve at half-maximal effect. The method, boiled down: as §3
A short description of assay [7]: A CellTox Green Cytotoxicity Assay to monitor cytotoxicity in HepG2 cells - 8 hour (AID 1224890). Also: nearly all actives have a fitted effect of over 45% in size. The method, boiled down: as §1
Assay [8] is described as follows: qHTS assay to identify small molecule antagonists of the estrogen receptor alpha (ER-alpha) signaling pathway using the BG1 cell line in the presence of 0.1 nM 17-beta-estradiol - cell viability counter screen (AID 1259241). Also: nearly all actives have a fitted effect of over 40% in size. The method, boiled down: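 Viability in VM7Luc4E2 cells after 22 hr compound exposure under 0.1 nM 17beta-estradiol stimulation, by CellTiter-Fluor.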

Assay [9] can be described thus: qHTS assay to identify small molecule antagonists of the androgen receptor (AR) signaling pathway using the MDA cell line in the presence of 0.5 nM R1881 - cell viability counter screen (AID 1259242). Also: nearly all actives have a fitted effect of over 45% in size. The method, boiled down:
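MDA-kb2 cells (human breast carcinoma, stably carrying MMTV-luciferase reporter) were exposed to compounds with 0.5 nM R1881 (final) for 16 hr at 37C, 0% CO2; viability then read as live-cell protease fluorescence (CellTiter-Fluor, 30 min) in the same wells.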

Assay [10] in a line: qHTS assay to identify small molecule phospholipidosis (PLD) inducers (AID 1259344; active = well fitted curve in the direction sought with a large enough effect; an effect the other way counts as inactive or inconclusive). The method, boiled down:
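HepG2 cells grown on collagen I take up LipidTOX Red while exposed to compound for 24 h; after fixation they are imaged at 20x and pit metrics are extracted.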

A short description of assay [11]: qHTS assay to identify small molecule HDAC inhibitors (AID 1259364). Also: top concentration of the series differs between compounds; nearly all actives have a fitted effect of over 45% in size. The method, boiled down: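 Wild-type HCT-116 cells were plated overnight, exposed to compounds for 2 h at 37 °C, then given HDAC-Glo class I/II luminogenic reagent for 30 min at room temperature before luminescence was read.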
Assay [12] in a line: qHTS assay to identify small molecule HDAC inhibitors - cell viability counter screen (AID 1259365). The method, boiled down: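 Cytotoxicity was gauged in wild-type HCT-116 cells after a brief 2hr treatment with DMSO-dissolved compounds at 37C and 5% CO2, using CellTiter-Glo luminescence developed for 30min at room temperature.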
Assay [13] is described as follows: qHTS assay to identify small molecule agonists of the sonic hedgehog signaling (Shh) pathway - cell viability counter screen (AID 1259366). Also: nearly all actives have a fitted effect of over 50% in size. The method, boiled down: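 Stable Gli1-Luc NIH/3T3 clone, 2,000 cells/well. Compound exposure 24hr at 37C. Read-out: CellTiter-Fluor fluorescence.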
Assay [14] in a line: qHTS assay to identify small molecule antagonists of the sonic hedgehog signaling (Shh) pathway - cell viability counter screen (AID 1259367). Also: nearly all actives have a fitted effect of over 55% in size. The method, boiled down:
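After a 4 hr settling period, 3T3 Gli1-Luc cells were treated with DMSO-dissolved chemicals and conditioned medium, kept 24 hr at 37C in 5% CO2, and assayed for viability by CellTiter-Fluor fluorescence following 1 hr reagent incubation.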

Assay [15] is described as follows: qHTS assay to identify small molecule agonists of the sonic hedgehog signaling (Shh) pathway (AID 1259368; calls by dose curve; also: series mostly up to about 92 µM; nearly all actives have a fitted effect of over 15% in size). The method, boiled down: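 NIH/3T3-derived 3T3Gli1-Luc cells carrying a stably integrated Gli1 response element–firefly luciferase reporter were plated, left 4 hr at 37 C, then given compounds in DMSO for 24 hr. Luminescence was read 30 min after adding luciferase reagent.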

Assay [16] in a line: qHTS assay to identify small molecule antagonists of the sonic hedgehog signaling (Shh) pathway (AID 1259369; calls by dose curve; also: nearly all actives have a fitted effect of over 45% in size). The method, boiled down:
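NIH/3T3-derived 3T3Gli1-Luc cells with stably integrated Gli1-Luc reporter were preincubated 4hr at 37 C, then given compounds in DMSO plus Shh conditioned medium and incubated 24hr. Firefly luciferase luminescence read after 30min reagent at room temperature.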

Assay [17] in a line: A CellTox Green Cytotoxicity Assay to monitor cytotoxicity in HEK293 cells - 16 hour (AID 1224888). Also: nearly all actives have a fitted effect of over 35% in size. The method, boiled down:
as §2

The target in assay [18] is Estrogen receptor (Homo sapiens) (UniProt P03372). Kind of assay: qHTS assay to identify small molecule antagonists of the estrogen receptor alpha (ER-alpha) signaling pathway using the BG1 cell line in the presence of 0.1 nM 17-beta-estradiol (AID 1259244). Also: nearly all actives have a fitted effect of over 50% in size. Also: potency is read from the fitted curve at half-maximal effect. The method, boiled down:
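VM7Luc4E2 cells (endogenous full-length ER-alpha, stable 4xERE-luciferase) were grown 5 days in phenol red-free medium with charcoal-stripped FBS, then exposed 22 h at 37C to compounds plus 0.1 nM (final) 17beta-estradiol; ONE-Glo luminescence read-out.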

Sequence of Estrogen receptor (Homo sapiens) (P03372 whole entry, looked up): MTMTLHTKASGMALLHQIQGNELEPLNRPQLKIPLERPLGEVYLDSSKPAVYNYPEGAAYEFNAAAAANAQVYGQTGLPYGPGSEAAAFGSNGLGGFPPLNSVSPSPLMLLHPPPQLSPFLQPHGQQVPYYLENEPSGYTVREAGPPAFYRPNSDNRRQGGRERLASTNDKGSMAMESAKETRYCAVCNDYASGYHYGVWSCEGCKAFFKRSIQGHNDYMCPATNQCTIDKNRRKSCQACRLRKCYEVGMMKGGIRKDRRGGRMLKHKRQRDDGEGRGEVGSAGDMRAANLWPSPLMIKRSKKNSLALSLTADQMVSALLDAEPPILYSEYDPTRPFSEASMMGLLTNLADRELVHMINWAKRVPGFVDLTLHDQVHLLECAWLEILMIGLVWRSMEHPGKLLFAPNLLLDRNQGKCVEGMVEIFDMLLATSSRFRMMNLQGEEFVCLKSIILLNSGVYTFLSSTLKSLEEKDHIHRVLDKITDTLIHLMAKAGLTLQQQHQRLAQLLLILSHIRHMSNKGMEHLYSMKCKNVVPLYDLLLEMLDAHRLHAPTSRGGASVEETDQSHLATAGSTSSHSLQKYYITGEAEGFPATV

For the molecule `CC1(C)O[C@@H]2C[C@H]3[C@@H]4CCC5=CC(=O)C=C[C@]5(C)[C@@]4(F)[C@@H](O)C[C@]3(C)[C@]2(C(=O)CO)O1`, the Potency result in assay [1], in [3], in assay [4], in [5], in [7] and in assay [8] was “inactive” throughout. In addition, the Potency entry in [9], in [10], in assay [11], in assay [12], in assay [13] and in [14] was “inactive” throughout. Also, the Potency result in [16] is “inactive”. Also, the Potency result in assay [2] is “inactive and 9.52 µM (active)”; in assay [6] it was 22 µM (active) and 12.3 µM (active). Further, the result in [15] was inactive.
As for `Cc1cc(C)nc(NS(=O)(=O)c2ccc(N)cc2)n1`, the Potency result in assay [1], in [2], in assay [3], in assay [4], in assay [5] and in [17] was “inactive” each time. Further, the Potency entry in [6], in assay [7], in assay [8], in assay [9], in [10] and in assay [11] was “inactive” throughout. Moreover, the Potency entry in assay [12], in assay [13], in assay [14] and in assay [16] was “inactive” each time. Moreover, the result in [15] was inactive.
With `O=c1[nH]cc(F)c(=O)[nH]1`, the Potency in assay [1] is 45.3 µM (active) and inactive; in [18] it was 12.7 µM (active) and inactive. Further, the Potency entry in assay [2], in assay [3], in assay [4], in [5], in assay [17] and in assay [6] was “inactive” throughout. Also, the Potency result in [7], in assay [9], in [10], in assay [11], in assay [12] and in assay [13] was “inactive” in each case. The Potency entry in assay [14] and in [16] was “inactive” throughout. In [15], the molecule was classed as inactive.
With `CCN(Cc1c(F)cccc1Cl)c1c([N+](=O)[O-])cc(C(F)(F)F)cc1[N+](=O)[O-]`, the Potency entry in assay [1], in [2], in [3], in [17], in [6] and in assay [7] was “inactive” throughout. Besides, the Potency result in assay [8], in assay [9], in [11], in assay [12], in assay [13] and in assay [14] was “inactive” in each case. Moreover, in [16], the Potency entry was “inactive”. Also, the Potency in assay [4] is 43.6 µM (active). Moreover, the molecule was called inactive in [15].
Turning to `CN(C)CCOC(C)(c1ccccc1)c1ccccn1` (stereo not drawn), the Potency result in assay [1], in assay [2], in [3], in [4], in assay [5] and in [17] was “inactive” throughout. For the same molecule, the Potency entry in assay [6], in assay [7], in [8], in [9], in [10] and in assay [11] was “inactive” in each case. The Potency entry in assay [12], in assay [13], in [14] and in [16] was “inactive” in each case. Further, the outcome in [15] was inactive.
With `Cc1ncc([N+](=O)[O-])n1C`, the Potency result in [1], in [3], in [4], in assay [5], in assay [17] and in [6] was “inactive” throughout. The Potency result in assay [7], in [8], in assay [9], in [18], in assay [11] and in [12] was “inactive” throughout. Moreover, the Potency result in assay [13], in assay [14] and in assay [16] was “inactive” each time. For the same molecule, the Potency in [2] is 48.3 µM (active) and inactive. Moreover, the outcome in assay [15] was inactive.
Consider `O=C1O[C@H]([C@@H](O)CO)C(O)=C1O`, for which the Potency result in assay [1], in [2], in [3], in assay [4], in assay [5] and in [17] was “inactive” each time. Also, the Potency result in assay [6], in assay [7], in assay [8], in assay [9], in assay [10] and in assay [11] was “inactive” throughout. Further, the Potency result in [12], in assay [13], in [14] and in assay [16] was “inactive” throughout. The molecule was called inactive in assay [15].
For the molecule `CNNCc1ccc(C(=O)NC(C)C)cc1`, the Potency in assay [1] was 24.5 µM (active) and 19.5 µM (active). Also, the Potency entry in assay [2], in assay [3], in [4], in assay [5], in [17] and in assay [6] was “inactive” throughout. Moreover, the Potency entry in [7], in assay [8], in [9], in assay [10], in assay [11] and in [12] was “inactive” each time. The Potency result in [13], in assay [14] and in assay [16] was “inactive” throughout. In addition, in assay [15], the molecule was classed as inactive.
